Our source for the growth values is PubChem BioAssay (NCI).

About 83,000 compounds went through this panel and 20% of them were active in at least one assay; those are over-represented in the sample as a whole.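 Single-concentration screen, 48 h exposure, 96-well plates. Endpoint: percent growth. Below 10 = active.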 Unmarked numbers belong to inactive results. Activity calls are given as the source filed them.

The assay relates to HL-60(TB) leukemia. Briefly: NCI-60 one-dose screen, 48 h (100 = growth as untreated, 0 = no growth, -100 = all killed). Particulars: 10 µM unless noted.
As to `CCOC(=O)c1ccc(Nc2ccnc(SCC(=O)c3ccc(C#N)cc3)n2)cc1`, the growth is 75.6%.
Turning to `CC(C)(Cl)CCC1=C(Cl)C(=O)c2ccccc2C1=O`, the growth is -10.1% (active).
With `CC(C)=CCCC(C)C1=C(O)C(=O)C(C)=CC1=O` (stereo unspecified) the figure was -47.1% (active).
With `Cc1cc(O)c(C(C)C)cc1Cl` the figure was 101%; with `O=C(COc1ccc(/C=C2\CSc3ccccc3C2=O)cc1)c1ccc(Cl)cc1`, 80%; with `CN1[C@@H]2CC[C@H]1/C(=C\c1ccccc1)C1=C2[C@@H](c2ccccc2)C(C#N)=C(N)O1`, 60.4%.
To `C(=C\c1cn(-c2ccccc2)nc1-c1ccccc1)/c1nnc(-c2c[nH]c3ccccc23)o1` belongs 98.1%; to `CN(C)CCCCC(C(=O)CBr)(c1ccccc1)c1ccccc1`, -36.1% (active); to `CN1CCN(c2ccc(NC(=O)c3cncnc3Nc3ccc4c(ccn4Cc4cccc(F)c4)c3)cc2)CC1`, -54.3% (active).
`COc1ccc(NS(=O)(=O)c2ccc(-c3cnc(C4CC4)o3)cc2)cc1`: the growth is 76.3%.
With `CCCCCCCCCCCCCCn1cc(C2=C(c3coc4ccc(OC)cc34)C(=O)NC2=O)c2ccccc21`, the growth is 129%.
To `COc1ccc2nccc(/C=C/c3ccnc4ccc(OC)cc34)c2c1` belongs 63.5%; to `NC(=O)CC1(O)C=C(Br)C(=O)C(Br)=C1`, -27.9% (active).
Consider `CC(=O)OC/C(C)=C\CC(C)COC(C)=O` (stereo unspecified), for which the growth is 101%.
With `COc1ccc(N(C)c2nc(Cl)nc3ccn(C)c23)cc1` the figure was -35.3% (active); with `COc1ccc([N+](=O)[O-])c(S(=O)(=O)c2ccc(Cl)cc2)n1`, 38.2%.
